Screening data from PubChem.
SMN2 splice up = enhancers of SMN2 splice variant expression; 210,000 compounds, 2.8% hits; Potency, µM (doses to about 46.1 µM), for the others: at the highest dose activity change, positive = activation, hits mostly activators; HEK293 SMN2-luciferase splicing reporter, luminescence, 30-36 h; AID 1458; note: % of control where 0% means no effect; nearly all actives have a fitted effect of over 55% in size
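qHTS luciferase splicing reporter: luminescence rises when SMN2 exon 7 is included in transfected HEK293 cells. Compound exposure lasted 30-36 h at 37C, with 4.5 mM final sodium butyrate as control, followed by a ONE-Glo read.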
Rab9 promoter act = Rab9 promoter activation. Huh7 Rab9 promoter-luciferase reporter, luminescence, 24 h. Potency, µM (series often up to 9.22 µM), inactives show at the top dose activation, negative = inhibition, most hits filed as activators. 320,000 compounds, 2.8% hits; note: % of control where 0% means no effect; nearly all actives have a fitted effect of over 60% in size
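Huh7 cells stably carrying Rab9 promoter–luciferase reporter, plated 1500 cells/well, compound added after 2 h and incubated 24 h at 37 °C; luciferase luminescence then read after 10 min with detection reagent.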
NPC1 prom act = activators of NPC1 promoter | Potency, µM (series often up to 9.22 µM), for the others: top-dose activation, actives largely listed as activators | AID 485313 | 320,000 compounds, 2.4% hits | Huh7 NPC1 promoter luciferase reporter, 24 h; note: % of control where 0% means no effect; nearly all actives have a fitted effect of over 60% in size
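Stable NPC1-promoter luciferase Huh7 line; cpd (DMSO) 24 h, 37 °C, 5% CO2; Amplite luciferase reagent 10 min RT; luminescence readout. qHTS format.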
ELG1 genotoxic = genotoxicity induction in ELG1-luciferase HEK293T cells; AID 504466; Potency, µM (titrated, usually from 46 µM), inactives show top-dose activity change, positive = activation, actives largely listed as activators; 330,000 compounds, 1.3% hits; HEK293T ELG1-luciferase reporter, luminescence, 16 h; note: % of control where 0% means no effect; nearly all actives have a fitted effect of over 60% in size
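DMSO vehicle served as control against compound-treated ELG1-luciferase HEK293T cells; exposure lasted 16 hr at 37 °C and 5% CO2, followed by ONE-Glo luminescence detection after 30 min.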
p53 reactivation = restores transcriptional activity of mutant p53. 320,000 compounds, 0.063% hits. Potency, µM (titrated, usually from 92.2 µM), without a hit: at the highest dose activity change, positive = activation, hits mostly activators. H1299 p53-A138V BP100-luciferase reporter, luminescence, 24 h. AID 504706; note: % of control where 0% means no effect; nearly all actives have a fitted effect of over 45% in size
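H1299 (p53-null), stable ts p53-A138V + BP100-Luc; 1000 cells/well, Opti-MEM/10% FBS; cpd 4 pt, 1:5; 24 h, 37 deg C, 5% CO2; detection reagent 10 min RT; luminescence.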
FLuc modulator = inhibits or activates purified firefly luciferase, miR-21 counter-screen | P08659 | Potency, µM (highest dose often 57.5 µM), for the others: at the highest dose activity change, negative = inhibition, actives largely listed as inhibitors | 360,000 compounds, 6.9% hits | purified FLuc, Km substrates, luminescence inhibition;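 note: plate controls were vehicle for no effect and reference inhibitor for full effect; nearly all actives have a fitted effect of over 55% in size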
Target sequence (P08659 whole entry, looked up): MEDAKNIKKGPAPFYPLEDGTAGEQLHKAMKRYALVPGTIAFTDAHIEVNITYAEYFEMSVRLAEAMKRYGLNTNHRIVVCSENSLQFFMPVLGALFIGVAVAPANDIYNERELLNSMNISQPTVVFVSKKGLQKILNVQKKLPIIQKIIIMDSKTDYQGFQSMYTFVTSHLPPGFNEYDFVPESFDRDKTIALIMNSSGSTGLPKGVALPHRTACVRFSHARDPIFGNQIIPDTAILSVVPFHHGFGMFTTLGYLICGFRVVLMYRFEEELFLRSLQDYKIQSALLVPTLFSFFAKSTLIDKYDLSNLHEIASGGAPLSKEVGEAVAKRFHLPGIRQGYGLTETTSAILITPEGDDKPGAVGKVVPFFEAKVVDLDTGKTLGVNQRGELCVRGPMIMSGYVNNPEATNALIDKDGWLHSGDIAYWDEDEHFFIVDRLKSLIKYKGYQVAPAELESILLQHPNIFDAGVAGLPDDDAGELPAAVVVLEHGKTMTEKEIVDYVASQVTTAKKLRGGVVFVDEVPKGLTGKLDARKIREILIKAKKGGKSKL
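Purified P. pyralis luciferase, 10 nM final, with Km-level 10 uM D-luciferin and 10 uM ATP in 50 mM Tris acetate pH 7.5, 10 mM Mg acetate, 0.01% Tween-20, 0.05% BSA; 6-point qHTS titration about 60 µM downward; luminescence read.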
Numbers without * were called inactive; ? = inconclusive; . = no result given; ! = repeats disagree; [ ] = dose if it differs, or a comment. Only some compounds are listed: those with a hit (about 7.3% of all), similar ones and a draw of the others. Calls come from the whole dose curve; as a rule, active = well fitted curve in the direction sought with a large enough effect; inconclusive = small, poorly fitted or top-dose-only effect, or another doubt; inactive = no such curve, though single readings can be large; an effect the other way counts as inactive or inconclusive. Potency is the fitted concentration of half-maximal effect.

SMILES	SMN2 splice up	Rab9 promoter act	NPC1 prom act	ELG1 genotoxic	p53 reactivation	FLuc modulator
CCNc1ccc2noc3c2c1C(=O)c1ccccc1-3	-26%	22%	0%	5%	-6%	?
CCc1cccc(C)c1NC(=O)c1cc(S(=O)(=O)N(C)Cc2ccccc2)ccc1F	.	.	.	.	.	-7%
O=c1c2ccccc2nnn1COc1ccc(F)cc1Cl	?	2.5µM*	?	?	?	?
O=C(Nc1ccc(NC(=O)c2cccs2)cc1)c1ccc(Br)o1	3%	28%	9%	?	0%	0%
CC(C)C(NC(=O)c1ccco1)C(=O)OCC(=O)c1ccccc1 (centres undefined)	.	6%	0%	2%	16%	17µM*
CCOc1cc(C(=O)N=c2sccn2C)ccc1OC(F)F	.	?	11%	0%	5%	-18%
COc1ccc(N2C(=O)C(Cl)=C(NCc3ccccc3)C2=O)cc1	0%	6%	-1%	12%	6%	21µM*
CSc1nnc(-c2ccccc2N=Cc2c(C)[nH]n(-c3ccc4ccccc4c3)c2=O)c(=O)[nH]1	?	7%	18%	19%	9%	9.5µM*
COc1cccc(-c2cc(C(=O)NCC3CCCO3)c3cc(C)cc(C)c3n2)c1 (centres undefined)	.	16%	-4%	15%	28%	1.9µM*
COc1ccc(-c2cc(C(=O)N3CCN(c4ccccc4F)CC3)c3ccccc3n2)c(OC)c1	.	-1%	-7%	-14%	.	-3%
CC(C)N=C1NN=C(c2cccs2)CS1	11µM*	0.79µM*	3.2µM*	?	8%	24µM*
Cc1ccccc1OCC(=O)Nc1cccc(S(=O)(=O)NC2=NCCCCC2)c1	.	1%	-1%	26%	-2%	17µM*
Cc1cc(C(=O)CSc2ccc3c(c2)OCCO3)c(C)n1C1CC1	?	2.8µM*	?	?	?	11µM*
CC(=O)c1cccc(Nc2nc(-c3sc(N)nc3C)cs2)c1	.	22%	15%	12%	10%	17µM*
COc1cccc(Cn2c(CNC(=O)C(C)C)nc3cccnc32)c1	.	.	.	.	.	1%
COc1ccc2nc3oc(C(=O)N4CC(C)CC(C)C4)cc3cc2c1 (centres undefined)	.	12%	-1%	3%	10%	21µM*
COC(=O)c1c(-c2ccc(OC)cc2)sc2cc3c(cc12)OCO3	.	1%	?	?	?	9.5µM*
O=C(Nc1ccc(N2CCOCC2)cc1)c1nc2ccccc2s1	.	0.1µM*	0.1µM*	?	?	0.24µM*
CCc1ccc(C(=O)N/N=C/c2ccncc2)s1	.	?	18%	?	4%	12µM*
Cc1cccc(NC(=O)c2ccco2)c1C	.	0%	-3%	2%	6%	0%
Cc1ccc(Cn2c(CCNC(=O)c3cccc(C)c3)nc3ccccc32)cc1	-12%	.	.	.	.	-15%
COc1ccc(-c2nsc3c(N4CCN(C(=O)c5ccco5)CC4)ncnc23)cc1	-34%	26%	16%	-4%	-2%	?
N#Cc1c(N)nc2c(c1N)CC(COc1ccccc1)O2 (centres undefined)	.	4.5µM*	2.8µM*	?	?	17µM*
Cc1ccc(S(=O)(=O)Nc2ccc(C(=O)OCC(=O)N(CCC#N)c3ccccc3)cc2)cc1C	1%	-2%	1%	2%	-6%	8%
COc1ccc(C(=O)Nc2nc(C)c(C(=O)N(C)C)s2)cc1OC	?	22%	17%	?	?	13µM*
SMILES	SMN2 splice up	Rab9 promoter act	NPC1 prom act	ELG1 genotoxic	p53 reactivation	FLuc modulator
COc1ccccc1C(=O)Nc1nsc(-c2ccccc2)n1	.	1.6µM*	?	?	?	4.3µM*
COc1ccc2nc3oc(C(=O)N4CCCCC4)cc3cc2c1	14µM*	2.8µM*	3.2µM*	15µM*	?	6.7µM*
COc1cc(SC)ccc1C(=O)Nc1nc2ccccc2[nH]1	.	-43%	-32%	-17%	-26%	0.014µM*
COc1ccc(-c2cc(CS(=O)(=O)c3ccccc3)on2)cc1	18µM*	3.2µM*	3.2µM*	?	-7%	11µM*
COc1ccc(S(=O)(=O)Nc2ccc3c(c2)N(C(C)=O)CCC3)cc1F	.	.	.	.	.	-9%
O=C(Nc1nc(-c2ccccc2)cs1)C1COc2ccccc2O1 (centres undefined)	21%	-1%	1%	0%	?	1%[2.3 µM]
Cc1ccc(C(=O)Nc2nnc(C3CCCCC3)s2)o1	11µM*	4µM*	1.8µM*	3.7µM*	?	9.5µM*
CCN(CC)c1ccc(NC(=O)c2cc3c(OC)cccc3[nH]2)cc1	.	5%	-3%	-1%	0%	7.6µM*
COc1ccc(-c2cc(C(=O)NCCc3ccc(S(N)(=O)=O)cc3)c3ccccc3n2)cc1	-12%	26%	4%	-16%	-1%	7.6µM*
Cc1c(Cl)ccc2sc(NC(=O)C3CC3)nc12	.	10%	20%	7%	.	?
Cc1ccsc1C(=O)N1CCN(C(=O)c2ccco2)CC1	.	-3%	-4%	0%	-6%	4%
COc1ccc2nc(N(Cc3cccnc3)C(C)=O)sc2c1	.	.	.	.	.	-12%
CCN(C(=O)c1cc2cc3ccc(OC)cc3nc2o1)c1cccc(C)c1	-4%	.	.	.	.	-17%
COc1ccccc1CC(=O)Nc1nc(-c2ccc(F)c(F)c2)cs1	.	12%	5%	-14%	6%	15µM*
O=C(Cc1ccc(Cl)cc1)NCC(=O)N1CCCCCC1	.	3%	4%	7%	.	4%
COc1ccc(CC(=O)O/N=C(\N)c2ccccn2)cc1	.	18%	10%	?	8%	12µM*
CC(C)(C)c1csc(NC(=O)c2ccc3nccnc3c2)n1	14%	3.5µM*	2.5µM*	8%	?	8.5µM*
Cc1ccccc1Cn1nnc(-c2ccc3c(c2)OCO3)n1	4µM*	?	21%	19%	?	15µM*
CCCCC(=O)N1CCN(c2nc3ccc(F)cc3s2)CC1	.	0.5µM*	0.56µM*	-5%	9%	6µM*
CS(=O)(=O)N1CCN(c2ccc(NC(=O)c3cccnc3Cl)cc2)CC1	20%	?	3%	7%	5%	-9%
CC(/C=N/NC(=O)c1ccc(Cn2cc([N+](=O)[O-])cn2)o1)=C\c1ccccc1	.	4%[1.84 µM]	?	12%	-19%	2.4µM*
COc1ccc(-c2cc(=O)[nH]c3ccccc23)cc1	.	-1%	-8%	0%	1%	-1%
O=C(Nc1nc2ccccc2[nH]1)C1CC1	10µM*	0%	-15%	10%	11%	?
Cc1ccc(C(=O)COc2ccccc2C(=O)Nc2ccccc2)cc1	-46%	0%	-2%	10%	-4%	0%
